PubChem BioAssay AID652106 (National Center for Advancing Translational Sciences (NCATS), 2013)
The campaign covered roughly 370,000 compounds. About 500 (0.14%) were called active. About 2% were inconclusive and are not listed. Shown is part of a subset that was picked to be rich in actives. Values without a mark were called inactive. Calls come from the whole dose curve; as a rule, active = well fitted activation curve with a large enough effect; inconclusive = small, poorly fitted or top-dose-only effect; inactive = no such curve, though single readings can be large or run the other way.

Test: qHTS of alpha-syn Inhibitors; note: nearly all actives have a fitted effect of over 65% in size; for growth rescue (activation): % of control where 0% means no effect
Settings: Yeast expressing alpha-synuclein, BacTiter-Glo, 24 h; Potency: growth rescue; series mostly up to 46.1 µM; growth rescue (activation): at the top concentration
Summary of the method: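 Screening used galactose-induced yeast with toxic alpha-synuclein levels, exposed to compound for 24 hr at 30 deg C. Cell growth, read with BacTiter-Glo luminescence, gave the measured signal.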
Potency is the fitted concentration of half-maximal effect.

SMILES	growth rescue (activation) [%]	Potency
CNC(=S)NNC(=O)c1ccc(N(C)C)cc1	0.721	–
OC(CBr)C[n+]1cccc2cc(Br)ccc21 (stereo not given)	-0.822	–
O=C(CC(=O)c1cccnc1)c1ccccc1	–	15.8 µM (active)
O=[N+]([O-])c1ccccc1S(=O)(=O)Nc1cccc2cccnc12	22.8	–
O=C(NNC(=O)c1ccc(Cl)nc1)c1ccc(Br)cc1	-10.8	–
O=C(c1ccco1)N(Cc1cccs1)c1ccc(O)cc1	5.52	–
O=C(c1cnn2c1NC(=C1CC1)C=C2C(F)F)N1CCc2ccccc2C1	2.26	–
CCOc1ccc(NC(=O)CSc2nnc3c(n2)[nH]c2ccc(S(=O)(=O)N4CCOCC4)cc23)cc1	3.54	–
CC(C)(C(=O)NO)c1ccccc1	1.69	–
O=S(=O)(Nc1cccc2cccnc12)c1cccc2cccnc12	3.8	–
O=C1c2ccccc2C(=O)N1c1ccc(S(=O)(=O)N2CCOCC2)c2ccccc12	-0.816	–
Cc1cccc(Nc2nc(C)nc(N)c2S(=O)(=O)c2ccccc2)c1	-3.96	–
CCOc1ccccc1NC(=O)c1cccnc1	-7.43	–
CCOc1ccccc1C(=O)NC1(C(F)(F)F)NC(=O)N(CCc2ccc(OC)c(OC)c2)C1=O (stereo not given)	0.914	–
CN(C)c1ccc(/C=C2\C=Cc3ccccc32)cc1Br	1.91	–
ClC/C=C/C[n+]1ccccc1Cl	10.5	–
NS(=O)(=O)c1ccc(NC(=O)CSc2nnc3c(n2)[nH]c2ccccc23)cc1	-9.09	–
Cc1ccc(-c2nc(=N)sn2Cc2ccccc2)cc1	-55.8	–

SMILES	growth rescue (activation) [%]	Potency
O=C(Nc1cnccn1)c1cccnc1	-2.07	–
CN(O)C(=S)c1ccccc1	–	3.55 µM (active)
OC(Cc1ccc2ccccc2n1)c1ccc(Cl)c(Cl)c1 (stereo not given)	-19.7	–
COc1ccc(C)cc1NC(=O)C(=O)NCCc1sc(-c2cccc(C)c2)nc1C	0.666	–
CCN(CC)c1ccc(/C=C/c2c(C)cnc3ccc(C)cc23)cc1	1.75	–
CCN(CC)c1ccc(S(=O)(=O)N2CCOCC2)cc1NC(=O)CSc1cccc[n+]1[O-]	–	17.8 µM (active)
COc1ccc(C(C)(O)c2nc(-c3ccc(C)c(C)c3)cs2)cc1 (stereo not given)	–	3.16 µM (active)
Cc1ccc(C(=O)CSc2nc(-c3ccccc3)nc3c2CCCC3)c(C)c1	0.262	–
O=c1cc(-c2ccccc2)[nH]c2nc(Cl)ccc12	-11.3	–
CC(C)CC(COCc1ccc(Cl)cc1)N1CCN(C(=O)c2ccc(C(F)(F)F)cc2)CCC1=O (stereo not given)	8.14	–
COc1cc2nc(N3CCCN(C)CC3)nc(NC3CC3)c2cc1OC	-3.48	–
Brc1cccc[n+]1Cc1cccc(C[n+]2ccccc2Br)c1	-0.189	–
CC(C)C[C@@H](COCc1ccc(Cl)cc1)N1CCN(C(=O)c2ccc(Cl)cc2Cl)CCC1=O	–	15.8 µM (active)
Cc1cc(F)ccc1NC1(c2ccccc2)C(=O)c2ccccc2C1=O	5.02	–
CCC(C)N(c1ccc(/C=C/c2ccnc3ccccc23)cc1)C(C)CC (stereo not given)	0.324	–
CS(=O)c1ccc(/C=C2\C=Cc3ccccc32)cc1 (stereo not given)	-12.1	–
CC(C)CC(CO)N1CCN(C(=O)c2ccc(Cl)cc2Cl)CCC1=O (stereo not given)	-14.7	–
